{
  "source": "PubChem BioAssay AID463173",
  "about": "(ICCB-Longwood Screening Facility, Harvard Medical School, 2010)",
  "note": "Hit rate of the full screen: of about 52,000 compounds, about 4,300 (8.3%) were called active. The list comes from a sample in which actives are over-represented; it also holds similar structures and randomly drawn compounds. Unmarked numbers belong to inactive results. Rule as the data show it: active = survival mostly below about 52% (no sharp cut-off); inactive = mostly above about 56%.",
  "data": [
    {"test_system": "DeltatarO mutant", "assay": "growth inhibition of S. aureus wild type versus tarO mutant, primary screen, teichoic acid synthesis inhibitors, RN4220, OD600 (AID 463173)", "conditions": "OD600, 18 h, stronger effect = lower value, screened at 18.75 µg/mL (by protocol)", "values": [
      {"smiles": "COc1cccc(CN(C(=O)COc2ccc(Cl)c(C)c2)C2CCS(=O)(=O)C2)c1", "note": "(stereo unspecified)", "survival": "71%"},
      {"smiles": "CC(CNC(=O)CCCn1c(=O)c2cccn2c2cccnc21)c1ccccc1", "note": "(stereo unspecified)", "survival": "95%"},
      {"smiles": "Cc1ccc(CS(=O)(=O)c2ncc(Cl)c(C(=O)Nc3nc4ccc(C)cc4s3)n2)cc1", "survival": "6% (active)"},
      {"smiles": "COc1cc(C2C(C(=O)c3ccco3)=C(O)C(=O)N2CCc2ccccc2)ccc1O", "note": "(stereo unspecified)", "survival": "86%"},
      {"smiles": "CCOC(=O)c1ccc(Nc2c(-c3cccc(O)c3)nc3nc[nH]n23)cc1", "survival": "46% (active)"},
      {"smiles": "Cc1ccc(Cl)cc1N1CCN(C(=O)c2ccc3c(c2)N(Cc2ccc(F)cc2)CCS3)CC1", "survival": "73%"},
      {"smiles": "COc1ccc(-c2nc(C(N)=O)c3c(n2)n(-c2ccccc2OC)c(=O)n3C)c(OC)c1", "survival": "82%"},
      {"smiles": "COc1ccc(-n2c(SCC(=O)Nc3cc(C)cc(C)c3)nc3c(oc4ccccc43)c2=O)cc1", "survival": "70%"},
      {"smiles": "CCOC(=O)c1ccc(NC(=O)C2CCN(S(=O)(=O)Cc3ccccc3)CC2)cc1", "survival": "66%"},
      {"smiles": "CC(=O)c1cc(-c2ccc(F)cc2)n(CCC(=O)NCc2ccc(C)cc2)c1C", "survival": "73%"},
      {"smiles": "CCOCCCNC(=O)CN1C(=O)COc2ccc(S(=O)(=O)N3CCCCCC3)cc21", "survival": "81%"},
      {"smiles": "O=C1C2C3C=CC(C3)C2C(=O)N1CCN1C(=O)C2C3C=CC(C3)C2C1=O", "note": "(stereo unspecified)", "survival": "101%"},
      {"smiles": "O=C(NCCc1nc2ccccc2n1Cc1ccccc1F)c1ccc(F)cc1", "survival": "81%"},
      {"smiles": "COc1ccccc1C(=O)N1CCC(c2c[nH]c3ccccc23)(c2c[nH]c3ccccc23)CC1", "survival": "98%"},
      {"smiles": "CCn1c(NC(C)=O)nc2ccccc21", "survival": "85%"},
      {"smiles": "Cc1cccc(OC2CCS(=O)(=O)C2)c1", "note": "(stereo unspecified)", "survival": "87%"},
      {"smiles": "CCCC(=O)N1CCCC(c2nc(-c3ccc(OC)cc3)no2)C1", "note": "(stereo unspecified)", "survival": "82%"},
      {"smiles": "Cc1ccc(S(=O)(=O)Nc2cccc(-c3ccc(N4CCC(C)CC4)nn3)c2)s1", "survival": "-1% (active)"},
      {"smiles": "CCc1ccccc1NC(=O)CCn1cccn1", "survival": "135%"},
      {"smiles": "Cc1cccc(C)c1NC(=O)Cn1cc(C(=O)C2CC2)c2ccccc21", "survival": "67%"},
      {"smiles": "CC1CCC(=O)C(C2(O)C(=O)Nc3ccccc32)C1", "note": "(stereo unspecified)", "survival": "93%"},
      {"smiles": "C=CCN(CC=C)C(=O)COc1ccc(Cl)cc1Cl", "survival": "73%"},
      {"smiles": "Cc1ccc(CN2C(=O)CN(C3CCC(C)CC3)C(=O)C2c2ccc(F)cc2)cc1", "note": "(stereo unspecified)", "survival": "91%"},
      {"smiles": "CC1CCN(C(=O)c2ccc3c(c2)N(Cc2ccccc2F)C(=O)c2ccccc2S3(=O)=O)CC1", "survival": "80%"},
      {"smiles": "CCN(CC)CCCNC(=O)c1sc2nc3n(c(=O)c2c1C)CCCCC3", "survival": "111%"},
      {"smiles": "CCOC(=O)c1cc2c(=O)n3ccccc3nc2n(CC2CCCO2)c1=NC(=O)c1ccc(OC)cc1OC", "note": "(stereo unspecified)", "survival": "38% (active)"},
      {"smiles": "CC1CCCCC1NC(=O)CSc1nncn1N", "note": "(stereo unspecified)", "survival": "84%"},
      {"smiles": "CCCCSc1nc(O)c(CCC(C)C)c(=O)[nH]1", "survival": "60%"},
      {"smiles": "Cc1cccc(NC(=O)c2ccc(F)c(S(=O)(=O)N3CCN(c4ccc(F)cc4)CC3)c2)c1", "survival": "-1% (active)"},
      {"smiles": "CCOc1ccc(CNC(=O)Cn2nc(C)n3cccc3c2=O)cc1", "survival": "101%"},
      {"smiles": "COc1ccc(-c2cc(C(=O)N3CCN(c4ccccc4)CC3)no2)cc1", "survival": "77%"},
      {"smiles": "Cc1ccc(Cl)cc1N1CCN(C(=O)C2CCN(S(=O)(=O)Cc3ccccc3)CC2)CC1", "survival": "72%"},
      {"smiles": "COc1cccc(-c2nc(CS(=O)(=O)CC(=O)NCCc3ccc(Cl)cc3)c(C)o2)c1", "survival": "63%"},
      {"smiles": "CCOc1ccc(-n2c(=O)c3c(C)c(C)sc3n(CC(=O)Nc3ccc(CC)cc3)c2=O)cc1", "survival": "46% (active)"},
      {"smiles": "Cc1ccc(-n2c(=O)c3c(cnn3C)n(CC(=O)Nc3cccc(C)c3)c2=O)cc1", "survival": "64%"},
      {"smiles": "COc1ccc(C2=C(C)C(N3CCC(C(=O)NCc4ccc(C)o4)CC3)=NS2(=O)=O)cc1", "survival": "74%"},
      {"smiles": "Cc1ccc(C)c(NC(=O)/C(C#N)=C/c2ccc(C(C)C)cc2)c1", "survival": "66%"},
      {"smiles": "COc1ccc(NC(=O)Cn2cnc3sc(C)c(S(=O)(=O)N4CCN(C)CC4)c3c2=O)cc1OC", "survival": "167%"},
      {"smiles": "CCCOc1cccc(C2c3c(-c4ccccc4O)n[nH]c3C(=O)N2Cc2ccco2)c1", "note": "(stereo unspecified)", "survival": "2% (active)"},
      {"smiles": "CC(=O)Nc1ccc(C2Sc3ccccc3NC3=C2C(=O)c2ccccc23)cc1", "note": "(stereo unspecified)", "survival": "116%"},
      {"smiles": "COc1cccc(NS(=O)(=O)c2ccc3[nH]cc(C(=O)NCCc4ccccc4)c(=O)c3c2)c1", "survival": "83%"},
      {"smiles": "Cc1ccc2nc(N(Cc3cccnc3)C(=O)CCS(=O)(=O)c3ccccc3)sc2c1", "survival": "67%"},
      {"smiles": "Cc1ccccc1NC(=O)Nc1nnc(N(C)Cc2ccccc2)s1", "survival": "85%"},
      {"smiles": "CCOC(=O)c1cc(S(=O)(=O)N2CCN(c3cccc(C)c3C)CC2)[nH]n1", "survival": "81%"},
      {"smiles": "O=S(=O)(NC1CCc2ccccc21)c1ccc(S(=O)(=O)N2CCCC2)cc1", "note": "(stereo unspecified)", "survival": "82%"},
      {"smiles": "Cc1ccc(C(=O)CCC(=O)Nc2ccc(C)cc2C)cc1", "survival": "115%"},
      {"smiles": "Cc1nc2cc(-c3ccccc3)nn2c(C)c1CCC(=O)N1CCN(c2ccccc2)CC1", "survival": "56%"},
      {"smiles": "O=C(CCSCc1ccc(Cl)cc1)NCCc1ccccc1", "survival": "-5% (active)"},
      {"smiles": "O=C(CSc1ncc2c(n1)-c1ccccc1N(Cc1ccc(F)cc1)S2(=O)=O)NCCc1ccccc1", "survival": "94%"},
      {"smiles": "Cc1c(Cl)cccc1-n1ncc(C(=O)NC2CCCC2)c1C1CCN(C(=O)OC(C)(C)C)CC1", "survival": "102%"},
      {"smiles": "O=S(=O)(c1ccc2nc(N3CCN(c4cccc(Cl)c4)CC3)ccc2c1)N1CCCCC1", "survival": "81%"},
      {"smiles": "CCn1cc(C(=O)OCC(=O)Nc2cc(C)cc(C)c2)c(=O)c2ccc(C)nc21", "survival": "64%"},
      {"smiles": "CCOC(=O)c1ccc(NS(=O)(=O)c2cn(C)c(C)n2)cc1", "survival": "69%"},
      {"smiles": "COc1ccc(-c2ccc(NS(=O)(=O)c3ccc(F)c(C(F)(F)F)c3)cc2)nn1", "survival": "117%"},
      {"smiles": "Cc1ccc(CN(Cc2ccco2)C(=O)COc2ccccc2C)cc1", "survival": "40% (active)"},
      {"smiles": "O=S(=O)(c1ccc(Cl)cc1)c1nc(-c2ccccc2Br)oc1N1CCOCC1", "survival": "59%"},
      {"smiles": "Cc1ccc2c(CN3CCN(C(=O)c4ccc(Br)cc4)CC3)cc(=O)oc2c1", "survival": "51%"},
      {"smiles": "CC(C)Sc1ncc(Cl)c(C(=O)N(Cc2ccc(F)cc2)C2CCS(=O)(=O)C2)n1", "note": "(stereo unspecified)", "survival": "76%"},
      {"smiles": "Cc1cc(Nc2ccc(Br)cc2)n2nc(-c3ccccc3C)nc2n1", "survival": "27% (active)"},
      {"smiles": "N#CC1=C2SCN(C3CCCCC3)CN2C(=O)CC1c1ccc(F)cc1", "note": "(stereo unspecified)", "survival": "87%"},
      {"smiles": "CCN(CC)S(=O)(=O)c1nnc(NC(=O)c2ccc(Br)cc2)s1", "survival": "44% (active)"}
    ]}
  ]
}
